The values that follow come from the supplement of paper PMC13380429.

Molecules are shown by their SMILES. Counter-ions that a name gives are not always drawn.

Experiment [1] relates to Vero E6 infected with SARS-CoV-2. Nature of the experiment: morphology score (similarity to uninfected cells); higher = more like uninfected cells. The following applies: 24 h.
For experiment [2] the test system is unchanged. Nature of the experiment: SARS-CoV-2 infection rate relative to infected DMSO; higher = more infection, active = 60 or less. The following applies: 24 h.

`CCN1C[C@H](C)n2c(c(O)c3c(=O)n(Cc4ccc(F)c(Cl)c4)nc(C(=O)NC)c32)C1=O` (10 µM): the morphology score in experiment [1] came to 0.0188. Further, the SARS-CoV-2 infection rate in experiment [2] was 97.5% (inactive).

In the case of `CCCC(C)C1(CC)C(=O)NC(=O)NC1=O` (centres undefined) [pentobarbital] (10 µM), the morphology score in experiment [1] was 0.0334. In experiment [2], the SARS-CoV-2 infection rate was 100% (inactive).

In turn, `N=c1ccn2c(n1)O[C@H]1[C@H](O)[C@@H](CO)O[C@H]12` [Cyclocytidine HCl] (0.833333 µM) gave a morphology score in experiment [1] of -0.127. The SARS-CoV-2 infection rate in experiment [2] is 114% (inactive).

As to `CCc1cc2c(cc1CC)CC(NC[C@H](O)c1ccc(O)c3[nH]c(=O)ccc13)C2` [indacaterol] (10 µM), the morphology score in experiment [1] was 0.0532. Besides, in experiment [2], the SARS-CoV-2 infection rate is 114% (inactive).

Compound `CCN(CC)CCOc1ccc(C(O)(Cc2ccc(Cl)cc2)c2ccc(C)cc2)cc1` (centres undefined) [Triparanol] (0.833333 µM) yielded a morphology score in experiment [1] of 0.0848. For the same compound, in experiment [2], the SARS-CoV-2 infection rate was 77.5% (inactive).

For the compound `CN(C)CCc1ccc(O)cc1` [hordenine] (10 µM), the morphology score in experiment [1] was 0.163. Besides, in experiment [2], the SARS-CoV-2 infection rate is 90.5% (inactive).

In experiment [1], `C[C@H](N[C@@H](CCc1ccccc1)C(=O)O)C(=O)N1Cc2ccccc2C[C@H]1C(=O)O` [quinaprilat] (10 µM) had a morphology score of 0.0914. In addition, in experiment [2], the SARS-CoV-2 infection rate is 106% (inactive).

On to `CCC[C@@H]1CC(=O)N([C@@H](CC)C(N)=O)C1` [Brivaracetam] (10 µM), for which the morphology score in experiment [1] was 0.0266. The SARS-CoV-2 infection rate in experiment [2] is 111% (inactive).

In experiment [1], `Cc1c(Cn2c(C)nc3c(C(=O)O)cc(N4CCOCC4)cc32)cccc1C(F)(F)F` (0.833333 µM) returned a morphology score of -0.135. Also, the SARS-CoV-2 infection rate in experiment [2] was 118% (inactive).

As for `Nc1nc(N)c2nc(-c3cccc(O)c3)cnc2n1` (10 µM), the morphology score in experiment [1] was 0.242. Also, the SARS-CoV-2 infection rate in experiment [2] is 101% (inactive).

For the compound `CCCCCCCCc1ccc(-c2ccc(C(=O)O)cc2)cc1` (10 µM), the morphology score in experiment [1] was -0.0106. Also, the SARS-CoV-2 infection rate in experiment [2] was 96% (inactive).

In experiment [1], `Cc1cc(C)n(-c2cccc([C@H](CC(=O)O)CN3CC[C@@H](CCc4ccc5c(n4)NCCC5)C3)c2)n1` [integrin-antagonist-1] (10 µM) had a morphology score of -0.102. Besides, in experiment [2], the SARS-CoV-2 infection rate is 111% (inactive).

With `Cc1ncc(OC[C@@]2(c3cccc(F)c3)C[C@H]2C(=O)Nc2ccc(F)cn2)c(C)n1` [lemborexant] (10 µM), in experiment [1], the morphology score is 0.0108. The SARS-CoV-2 infection rate in experiment [2] is 112% (inactive).

Consider `CC[C@@H](C)c1ccc(NC(=O)Cn2cnc3c2c(=O)n(C)c(=O)n3C)cc1` (racemic) (10 µM), for which, in experiment [1], the morphology score is 0.119. In addition, the SARS-CoV-2 infection rate in experiment [2] is 92% (inactive).

`O=C(O)c1ccccc1` [benzoic-acid] (10 µM) registered a morphology score in experiment [1] of 0.0363. The SARS-CoV-2 infection rate in experiment [2] is 110% (inactive).

Turning to `COc1cc2ncnc(Nc3ccc(Cl)cc3F)c2cc1OC` (10 µM), the morphology score in experiment [1] is -0.174. In addition, in experiment [2], the SARS-CoV-2 infection rate was 117% (inactive).

In experiment [1], `COCC(=O)O[C@]1(CCN(C)CCCc2nc3ccccc3[nH]2)CCc2cc(F)ccc2[C@@H]1C(C)C` [mibefradil] (10 µM) returned a morphology score of 0.79. Besides, the SARS-CoV-2 infection rate in experiment [2] was 17.5% (active).

In turn, `Cc1cccc(-c2n[nH]cc2-c2ccc3ncccc3n2)n1` [repsox] (10 µM) came in with a morphology score in experiment [1] of 0.188. Further, the SARS-CoV-2 infection rate in experiment [2] is 97% (inactive).

The compound `O[C@@H]1CCCC[C@H]1N1CCC(c2ccccc2)CC1` (racemic) [vesamicol] (10 µM) showed a morphology score in experiment [1] of 0.23. The SARS-CoV-2 infection rate in experiment [2] was 98.5% (inactive).

In turn, `Cc1ccc2c(c1)[C@]13CCCC[C@@H]1[C@H](C2)N(C)CC3` [dimemorfan] (10 µM) showed a morphology score in experiment [1] of 0.368. Moreover, the SARS-CoV-2 infection rate in experiment [2] was 92.5% (inactive).

With `COc1cccc(OC)c1OCCNC[C@H]1COc2ccccc2O1` (10 µM), the morphology score in experiment [1] is 0.138. Further, the SARS-CoV-2 infection rate in experiment [2] was 108% (inactive).

Compound `COc1cc2ncc(-c3ccccc3)nc2cc1OC` [tyrphostin-AG-1296] (10 µM) returned a morphology score in experiment [1] of 0.195. The SARS-CoV-2 infection rate in experiment [2] was 108% (inactive).

In turn, `CNC(=O)c1ccccc1Nc1nc(Nc2ccc(N3CCOCC3)cc2OC)ncc1Cl` (10 µM) showed a morphology score in experiment [1] of -0.217. Moreover, the SARS-CoV-2 infection rate in experiment [2] is 97.5% (inactive).

With `CS(=O)(=O)Nc1ccc2oc3c(OC(F)F)ccc(C(=O)Nc4c(Cl)cncc4Cl)c3c2c1` [oglemilast] (10 µM), the morphology score in experiment [1] was found to be 0.291. Besides, in experiment [2], the SARS-CoV-2 infection rate is 92% (inactive).

Consider `CC(C)(C)C(=O)OCOC(=O)[C@@H]1N2C(=O)C[C@H]2S(=O)(=O)C1(C)C` [sulbactam-pivoxil] (10 µM), for which the morphology score in experiment [1] came to 0.184. Also, in experiment [2], the SARS-CoV-2 infection rate is 89% (inactive).

As for `O=C(O)Cc1ccc(OCc2ccccc2)c(Cl)c1` [benzofenac] (10 µM), in experiment [1], the morphology score was -0.114. Further, the SARS-CoV-2 infection rate in experiment [2] is 106% (inactive).

With `Cc1ccc(OCCSc2ncccn2)c(Br)c1` (10 µM), in experiment [1], the morphology score came out at 0.0756. Moreover, in experiment [2], the SARS-CoV-2 infection rate was 104% (inactive).

Compound `NCCC(Oc1ccc(C(F)(F)F)cc1)c1ccccc1` (centres undefined) [norfluoxetine] (10 µM) came in with a morphology score in experiment [1] of 0.568. Besides, in experiment [2], the SARS-CoV-2 infection rate was 59% (active).

Regarding `O=C(O)C1=CCCNC1` [guvacine] (10 µM), the morphology score in experiment [1] came to 0.2. In addition, the SARS-CoV-2 infection rate in experiment [2] is 93% (inactive).

For the compound `COc1ccc2nc3c(c(N)c2c1)CCCC3` [7-methoxytacrine] (10 µM), in experiment [1], the morphology score was 0.597. Besides, the SARS-CoV-2 infection rate in experiment [2] was 64.5% (inactive).

For `COC(=O)c1c(C)[nH]c(C)c1C(=O)c1ccccc1Cc1ccccc1` (10 µM), the morphology score in experiment [1] was -0.254. Moreover, the SARS-CoV-2 infection rate in experiment [2] was 118% (inactive).

`Cc1cc(Nc2cc(CN3CCOCC3)c3nc(C)c(Cc4ccc(Cl)cc4F)n3n2)n[nH]1` (0.833333 µM) came in with a morphology score in experiment [1] of -0.0116. Moreover, the SARS-CoV-2 infection rate in experiment [2] is 107% (inactive).
